FBPA Giardia inh = blocks Giardia fructose-bisphosphate aldolase activity; A8B2U2; purified Giardia FBPA; Potency, µM (doses to about 59.6 µM), for the others: top-dose activity, negative = inhibition, hits mostly inhibitors; actives 0.71% (n = 290,000); AID 2451; note: potency is the fitted concentration of half-maximal effect; % is set by controls: 0 for no effect and ±100 for the full control effect; nearly all actives have a fitted effect of over 55% in size
Target sequence (A8B2U2 whole entry, looked up): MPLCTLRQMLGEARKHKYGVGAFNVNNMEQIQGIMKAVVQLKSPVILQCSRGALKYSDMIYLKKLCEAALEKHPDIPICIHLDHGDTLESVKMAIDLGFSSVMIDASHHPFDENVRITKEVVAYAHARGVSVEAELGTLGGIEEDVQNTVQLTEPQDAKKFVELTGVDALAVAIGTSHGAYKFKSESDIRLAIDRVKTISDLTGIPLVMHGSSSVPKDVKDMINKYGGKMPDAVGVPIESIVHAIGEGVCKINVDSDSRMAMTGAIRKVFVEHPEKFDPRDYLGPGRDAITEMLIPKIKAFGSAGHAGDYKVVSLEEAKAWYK
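40 nM FBPA preincubated 10 min at RT with compound (up to 57.5 uM final), then substrate plus GAPDH/TPI/NAD/arsenate coupling and diaphorase/resazurin added. Fluorescence read after 20 min at RT, 525/598 nm.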
Pf growth 48h = inhibits P. falciparum growth in the first generation, 48 h; P. falciparum luciferase growth in erythrocytes, 48 h; Potency, µM (series often up to 28.7 µM), for inactives: at the top dose activity change, negative = inhibition, usual class: inhibitors; actives 5.9% (n = 310,000); note: potency is the fitted concentration of half-maximal effect; % is set by controls: 0 for no effect and ±100 for the full control effect
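Here the parasites carry a stable luciferase gene and grow inside erythrocytes in Albumax-based RPMI medium with compound for one erythrocytic cycle. Activity is scored as loss of luminescent signal.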
NS1 inh = blocks influenza NS1 protein function; AID 2326; Potency, µM (doses to about 46.1 µM), for inactives: at the top dose activity, positive = more growth; actives 0.4% (n = 270,000); calls by dose curve; note: potency is the fitted concentration of half-maximal effect; actives are rising curves; nearly all actives have a fitted effect of over 50% in size
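S. cerevisiae expressing influenza A NS1, grown in glucose, washed, then diluted 1:100 into pH 6.0 -URA galactose medium with 23 nl compound. Growth recovery read as OD600; NS1-free strain serves as control.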
Pf growth 96h = P. falciparum growth inhibition at 96 hour, primary screen for plastid delayed-death inhibitors; P. falciparum luciferase reporter growth, 96 h; Potency, µM (series often up to 28.7 µM), for inactives: top-dose activity change, negative = inhibition, hits mostly inhibitors; actives 6.9% (n = 320,000); note: potency is the fitted concentration of half-maximal effect; % is set by controls: 0 for no effect and ±100 for the full control effect
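Erythrocytes infected with luciferase-expressing P. falciparum were dispensed at 2% hematocrit and 0.05% parasitemia (final), then incubated with compounds 96 hours at 37 C in 5% CO2. Luminescence after detection reagent addition reported growth.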
Cycloheximide cs = counter-screen for Shiga toxin inhibitors: cycloheximide protein synthesis inhibition. cell reporter, cycloheximide protein synthesis inhibition counterscreen. max response, %. actives 12% (n = 300,000). AID 2314; in the data active = max response mostly above about 13%, no sharp cut-off; inactive = mostly below about 14%; note: read at 38.3 µM for the half of the compounds with a filed dose; 0% is about no effect
Shiga toxin inh = Shiga toxin inhibition | Vero cells, Shiga toxin protein synthesis inhibition reporter | inhibition, % at 38.7 µM | actives 9.2% (n = 290,000) | AID 2315; in the data active = inhibition mostly above about 28%, no sharp cut-off; inactive = mostly below about 43%; note: 0% is about no effect
* hit, by the source's call; i = inactive; u = inconclusive; x = no result given; ! = not active in a repeat; [ ] = remark or other dose. Shown are actives, neighbours in structure and some others; about 21% of the full set was active somewhere. Unless noted, calls come from the whole dose curve; as a rule, active = well fitted curve in the direction sought with a large enough effect; inconclusive = small, poorly fitted or top-dose-only effect, or another doubt; inactive = no such curve, though single readings can be large; an effect the other way counts as inactive or inconclusive.

SMILES	FBPA Giardia inh	Pf growth 48h	NS1 inh	Pf growth 96h	Cycloheximide cs	Shiga toxin inh
O=C(NCC(=O)N1CCCCCC1)c1ccc(Cl)cc1	7%	71%	1%	160%	29*	65*
CN(C)S(=O)(=O)c1cccc(NC(=O)CCCc2nc3ccccc3c(=O)[nH]2)c1	x	1%	x	5%	x	x
Cc1ccc(NC(=O)CCN2CCC(C)CC2)cc1	-24%	34%	-2%	13µM*	-3	-6
COC(=O)/C=c1/sc2nc3ccccc3n2c1=O	-1%	u	-90%	u	6	-12
C/C(=N\NC(=O)c1ccccc1)c1ccc(N2CCCCC2)cc1	1%	40%	5%	44%	48*	77*
N[C@@H](CNO)C(=O)O	x	x	-3%	x	x	x
N#CCCn1nc(-c2ccccc2)cc1Nc1ccccc1NC(=O)c1cccs1	2%	5.2µM*	6%	47%	9	-2
COc1ccccc1Oc1ccc(N/C=C/C(=O)c2ccco2)cc1	-1%	10%	9%	17%	50*	100*
COc1cc2[nH]c(=S)n(Cc3ccccc3)c(=O)c2cc1OC	1%	u	3%	-12%	-4	-14
Cc1cc(C)c(NC(=O)c2ccc[n+](Cc3ccc([N+](=O)[O-])cc3)c2)c(C)c1	7%	-11%	-3%	u	0	-5
CCCCNC(=S)Nc1ccc(Cl)cc1	0%	22%	-23%	30%	16	45*
O=C(O)c1cccc(N/N=C/c2cccs2)c1	14%	383%	18%	i	84*	147*
CCOC(=O)c1cnc(-c2ccccc2)nc1Oc1ccc(OC)cc1	u	8.3µM*	-3%	5.2µM*	8	-9
O=C(Nc1cccc(O)c1)c1cccc(S(=O)(=O)N2CCCC2)c1	-2%	-2%	0%	2%	10	-4
O=C(N/N=C/c1c[nH]c2ccccc12)C1COc2ccccc2O1 (stereo not given)	0%	-4%	-6%	10µM*	-4	-9
O=C(C1CCC1)N1CCc2cc(S(=O)(=O)N3CCN(c4ccccn4)CC3)ccc21	4%	10µM*	-14%	-2%	-5	-1
N#Cc1nc(COc2ccc(Cl)cc2)oc1N1CCCCCC1	-7%	u	-11%	x	9	14
COc1ccccc1NC(=O)C(C)OC(=O)CCNS(=O)(=O)c1ccc(C)c(C)c1 (stereo not given)	x	1%	x	24%	x	x
Cc1ccc(C(=O)CCC(=O)OCc2nnc(-c3ccccc3)o2)cc1	x	31%	x	20%	x	x
O=C(Nc1cccc(Cl)c1)OCC#CCCl	7.1µM*	x	x	x	14	28
CC(C)c1ccc(O)c(NC(=S)NC(=O)c2cccnc2)c1	-13%	u	-8%	7%	13	29
COc1ccc(CC(=O)NNC(=O)CCc2ccccc2)cc1OC	-3%	51%	x	13µM*	-4	12
O=C(O)c1cc(C(=O)O)cc(-c2ccc(/C=c3/sc4nc5ccccc5n4c3=O)o2)c1	u	-10%	x	-9%	-2	23
CC1CC(C)CN(C(=O)c2cc3cc(Br)cc(Br)c3o2)C1 (stereo not given)	-1%	-5%	x	0%	31*	41*
O=C(NC1CCCc2ccccc21)C1CCC(CNc2c(N3CCOCC3)c(=O)c2=O)CC1 (stereo not given)	3%	20%	-9%	10µM*	-1	-5
Cc1cccc(-c2cc3nc(-c4ccccc4)cc(=O)n3[nH]2)c1	-13%	8%	0%	-5%	21*	49
C/C(=N\Nc1ccc(Cl)cc1)c1ccccn1	-18%	x	-53%	169%	23*	74*
CC[C@H](C)Cc1cn([C@@H](CCCN=C(NC(=O)OC(C)(C)C)NC(=O)OC(C)(C)C)C(=O)NCCCCCCCCCCC(=O)N2CCN(C(=O)OC(C)(C)C)CC2)nn1	x	1µM*	x	1.5µM*	x	x
COc1ccc(N=c2cc(-c3ccc(OC)cc3)oc3ccccc23)cc1	-4%	u	-49%	-100%	0	10
